Compound activity as filed in PubChem BioAssay.
PrP 5UTR inh = suppresses PrP 5' UTR mRNA reporter expression | inhibition, % (test concentration not listed) | 340,000 compounds, 0.35% hits | cell-based PrP 5' UTR mRNA reporter, plate reader; in the data active = inhibition above about 52%; note: 0 = median of the neutral control wells
BH1578 lux ind = induces V. cholerae light production without autoinducers. activation, % at 18.7 µM. AID 588436. 350,000 compounds, 0.16% hits. V. cholerae BH1578 lux reporter, luminescence, 6 h; in the data active = activation mostly above about 9.7%, no sharp cut-off; inconclusive = no clear call, values can overlap the other calls; inactive = mostly below about 3.7%
FadD28 binding = inhibitors of Mycobacterium tuberculosis FadD28 bisubstrate binding; inhibition, % at 12.5 µM; 360,000 compounds, 0.22% hits; FadD28 bisubstrate probe binding, fluorescence polarization; AID 588549; in the data active = inhibition above about 8.5%, passing the limit was not always enough; inconclusive = no clear call, values can overlap the other calls
PrPC TRFRET = reduces human prion protein on the cell surface; P04156; cell surface PrPC, TR-FRET read-out; inhibition, % at 13.8 µM; 370,000 compounds, 0.43% hits; AID 720596; in the data active = inhibition above about 24%; note: 0% = median of the test wells and 100% = reference compound wells
PriA SSB inh = inhibitors of Klebsiella pneumoniae PriA binding to SSB C-terminal tail; AlphaScreen SSBct-PriA binding, biotinylated peptide; inhibition, % at 33 µM; 430,000 compounds, 0.6% hits; in the data active = inhibition mostly above about 37%, no sharp cut-off; inactive = mostly below about 20%;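 note: plate controls were negative control peptide for no effect and reference peptide for full effect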
PrP 5UTR single = prion 5' UTR mRNA inhibition, cherry-pick retest; cell-based prion protein 5' UTR reporter, plate reader; shares compounds with PrP 5UTR inh; 1,100 compounds, 48% hits; inhibition, % at 2.5 µM; in the data active = inhibition above about 54%; inconclusive = no clear call, values can overlap the other calls
* marks the source's active call; other numbers are inactive results; i = inactive; ? = inconclusive; nt = no result shown. An excerpt weighted towards active compounds, which were near 1.4% of everything screened.

SMILES	PrP 5UTR inh	BH1578 lux ind	FadD28 binding	PrPC TRFRET	PriA SSB inh	PrP 5UTR single
O=C(NCCc1ccsc1)c1cc(Br)cs1	nt	nt	nt	nt	7.0	nt
O=c1oc2ccccc2c2c1cnc1ccccc12	64.2*	-1.5	-1.1	9.2	6.1	-10.6
NC(=NO)c1ccc(Oc2ccccc2Cl)c([N+](=O)[O-])c1	nt	nt	nt	nt	2.9	nt
CCOc1ccccc1C(=O)NC[C@H](O)c1ccc(OC)c(OC)c1	nt	nt	nt	nt	-9.0	nt
O=C(/C=C/c1cccs1)Nc1nnc(-c2ccc(Cl)cc2)o1	nt	nt	nt	nt	-12.0	nt
CCCOC(=O)c1cc(-c2ccc(/C=C3/C(=O)N(C)C(=O)C(C#N)=C3C)o2)ccc1Cl	-52.2	-5.9	-0.3	nt	23.5	nt
O=C(Nc1ccc(Br)cc1F)c1cn[nH]n1	nt	nt	nt	nt	-8.0	nt
COc1ccc(S(=O)(=O)NCC2CCN(C(=O)c3ccncc3)CC2)cc1Cl	nt	nt	nt	nt	-14.0	nt
CC(C)(C)C(=O)Nc1ccc(NC(=O)c2ccco2)nc1	88.3*	-0.2	-3.8	-10.2	11.7	93.8*
CCCCc1ccc(-c2ccc(Br)cc2)nc1	-95.0	i	-2.7	-0.7	-17.0	nt
CCSc1n[nH]c(=S)s1	76.6*	-3.1	-2.2	-4.4	-22.2	-3.5
CCOc1ccccc1N(CC(=O)Nc1cccnc1)S(=O)(=O)c1ccc(C)cc1	54.5*	-0.4	-6.0	0.7	-8.4	-17.2
O=C(Nc1ccc(-c2nc3cccnc3s2)cc1)C1CCCO1 (stereo unspecified)	61.9*	-0.3	-3.5	-5.4	-1.3	65.4*
Cc1cc(NC(=O)C(=O)NCc2ccc3c(c2)OCO3)n(-c2nc3c(c(=O)[nH]2)CCC3)n1	nt	nt	nt	nt	-1.0	nt
O=C(NCC1CCN(Cc2cccs2)CC1)c1ccccc1Cl	nt	nt	nt	nt	-9.0	nt
Nc1n[nH]c(N)c1N=Nc1ccccc1F	1.3	-0.8	0.9	-2.5	14.6	nt
CCN1C/C(=C\c2cccc([N+](=O)[O-])c2)C(=O)/C(=C/c2cccc([N+](=O)[O-])c2)C1	63.0*	-0.2	-4.4	0.4	1.2	60.8*
Cc1cccc2sc(N(CCCn3ccnc3)C(=O)c3ccc(Cl)s3)nc12	nt	nt	nt	nt	21.0	nt
COc1ccccc1-[n+]1c(C)cc(/C=C2\Sc3ccccc3N2C)cc1C	70.4*	i	-4.6	16.9	nt	27.9
C=Cc1cc(OC)c2c(c1)c(=O)oc1c2cc(OC)c2c(O)ccc(C3OC(C)C(O)C(C)(O)C3O)c21 (stereo unspecified)	68.3*	i	-3.4	31.2*	0.7	75.5*
COC(=O)c1ccc(C(=O)OC)c(NC(=O)c2ccc(CSc3ccccc3)o2)c1	nt	nt	nt	nt	-11.0	nt
COc1ccc2nc(C)cc(SCC(=O)O)c2c1	-12.4	-0.4	-0.4	3.2	-2.8	nt
COC(=O)C1=C(C(=O)OC)SC2(S1)C(C(=O)OC)=C(C(=O)OC)Sc1c2ssc1=O	74.8*	i	1.3	-24.4	95.7*	71.6*
C=C1C(=O)O[C@H]2[C@H]1[C@H](OC(=O)/C(C)=C\C)C[C@]1(CO1)[C@@H]1[C@H](OC(C)=O)C=C(C)[C@]21O	-16.9	-1.9	0.2	0.6	-13.8	nt
Cc1csc(NC(=O)CCc2c(C)nc3cc(-c4ccc(Cl)cc4)nn3c2C)n1	50.3*	-0.3	-4.2	-0.8	-19.2	59.2*
SMILES	PrP 5UTR inh	BH1578 lux ind	FadD28 binding	PrPC TRFRET	PriA SSB inh	PrP 5UTR single
Cc1nnsc1C(=O)N1CCC(CSCc2ccco2)CC1	nt	nt	nt	nt	-20.0	nt
O=C1c2cccc(O)c2C(=O)c2c(O)cc(CO)cc21	nt	nt	nt	nt	6.5	nt
COc1cc(C=NNC(=O)Cn2nnc3ccccc32)ccc1O	nt	nt	nt	nt	-0.5	nt
Cc1cc(C(=O)N2CCN(C)CC2)nn1CC(=O)N1CCC[C@H](C)C1	nt	nt	nt	nt	-2.0	nt
CCOc1ccc(C(=O)C(c2ccccc2)N2CCOCC2)cc1 (stereo unspecified)	81.7*	-0.6	1.6	1.1	-9.5	-0.9
Cc1ccc(Nc2nc(-c3c(C)nc4ncccn34)cs2)cc1	66.8*	-0.2	-2.4	-11.5	6.0	88.7*
COC(=O)Cc1[nH]n(-c2nc3ccccc3s2)c(=O)c1C(C)=Nc1ccc(C)cc1	92.4*	-0.4	0.1	5.4	-4.9	91.9*
COc1ccc(NC(=S)Nc2ccc3nc(-c4ccccn4)c(-c4ccccn4)nc3c2)cc1	nt	nt	nt	nt	39.8	nt
CC1(C)CC(=O)C(=C(O)Cc2ccccc2)C(=NCCc2ccccc2)C1	nt	nt	nt	nt	-17.0	nt
COc1ccc(-c2cc3nc(C)n(N)c(=O)c3s2)cc1	90.6*	i	-2.5	1.4	-1.5	92.5*
Cc1ccc(S(=O)(=O)N2CCC(=O)CC2c2ccccc2)cc1 (stereo unspecified)	56.2*	1.1	-1.4	-6.5	-11.8	-39.3
O=C(/C=C/c1cccs1)Nc1ccc(Br)cn1	60.9*	i	-0.2	-4.5	-19.5	84.4*
O=C1NCCOc2ccc(NS(=O)(=O)c3ccccc3Cl)cc21	nt	nt	nt	nt	-13.0	nt
COc1cccc2c1C(=O)c1c(O)c3c(c(O)c1C2=O)CC(O)(C(=O)CO)CC3OC1CC(N(C)C)C(O)C(C)O1 (stereo unspecified)	85.6*	i	64.6*	-16.6	15.3	95.1*
COc1cccc2sc(NC(=O)c3ccc(NS(=O)(=O)c4ccccc4)cc3)nc12	nt	nt	nt	nt	-8.0	nt
Cc1ccc2oc(/N=C(\N)NC(=O)C(C)(C)C)nc2c1	90.5*	i	-1.7	1.7	nt	84.9*
CCOc1ccc(-c2cnc3ccccc3n2)cc1	60.1*	-0.9	-0.5	-5.5	1.2	?
CCOc1ccc(S(=O)(=O)n2cc(-c3ccc(F)cc3)c(N)n2)cc1	-18.3	-0.2	-1.9	4.4	-2.8	nt
CC(=NNC(=O)COc1ccc(C#N)cc1)c1ccccc1OC(F)F	nt	nt	nt	nt	-10.5	nt
CCOC(=O)C(C)Sc1ncnc2c1oc1ccccc12 (stereo unspecified)	nt	nt	nt	nt	-27.0	nt
Nc1ccc(-c2cc3ccccc3c(=O)o2)cc1	70.0*	-0.9	-1.2	-9.7	-2.5	67.8*
CCC(C)(C)n1nnnc1C(c1cccs1)N1CCCCC1 (stereo unspecified)	51.5*	-0.9	-0.9	-0.7	-4.5	-5.0
CCCCCCCCCCCCCCCCCCNc1ccn(C2OC(COP(=O)(O)OCC3OC(n4cc(F)c(=O)[nH]c4=O)CC3O)C(O)C2O)c(=O)n1 (stereo unspecified)	62.9*	0.0	53.4*	2.6	-2.8	7.5
COc1ccc(C(CCN2CCCCC2)c2c(OC)cc(OC)c3c(-c4ccccc4)cc(=O)oc23)cc1 (stereo unspecified)	-21.0	i	-5.1	-14.6	10.7	nt
O=C(NCCn1nc(-c2ccncc2)ccc1=O)c1ccc(-c2ccccc2)cc1	nt	nt	nt	nt	-3.0	nt
COC(=O)c1ccc(COc2ccccc2/C=N/Nc2cccc(C(=O)O)c2)cc1	76.7*	i	1.5	1.4	nt	-34.3
Cc1ccc(S(=O)(=O)Nc2ccc3c4c(cccc24)CC3)c(C)c1	-26.3	0.1	-4.8	6.9	16.8	nt
